Experimental data taken from PubChem BioAssay (NCI).
This is part of a sample that, as a whole, favours compounds with a hit. Of some 83,000 tested, about 20% had one in any assay.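 The test compound was applied at a single concentration to cells in 96-well plates for 48 hours, and percent growth was recorded.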 Activity calls are given as the source filed them. The calls were made as follows: active = growth percent below 10; inactive = the rest.

Experiments:
Assay in all cases: NCI-60 one-dose screen, 48 h (100 = growth as untreated, 0 = no growth, -100 = all killed)
Details in all cases: 10 µM
SK-MEL-2 melanoma = system: SK-MEL-2 melanoma
SN12C renal = system: SN12C renal
UO-31 renal = system: UO-31 renal
TK-10 renal = system: TK-10 renal
ACHN renal = system: ACHN renal
CAKI-1 renal = system: CAKI-1 renal
A498 renal = system: A498 renal
CCRF-CEM leukemia = system: CCRF-CEM leukemia
MOLT-4 leukemia = system: MOLT-4 leukemia
SR leukemia = system: SR leukemia
RPMI-8226 leukemia = system: RPMI-8226 leukemia
OVCAR-8 ovarian = system: OVCAR-8 ovarian
OVCAR-5 ovarian = system: OVCAR-5 ovarian
OVCAR-4 ovarian = system: OVCAR-4 ovarian
SK-OV-3 ovarian = system: SK-OV-3 ovarian
OVCAR-3 ovarian = system: OVCAR-3 ovarian
HS 578T breast = system: HS 578T breast
NCI/ADR-RES ovarian = system: NCI/ADR-RES ovarian
IGROV1 ovarian = system: IGROV1 ovarian

Measured: growth

CC(=O)OCC(COC(C)=O)(COC(C)=O)COC(C)=O
inactive: SK-MEL-2 melanoma 101% | SN12C renal 108% | UO-31 renal 84.7% | TK-10 renal 108% | ACHN renal 110% | CAKI-1 renal 103% | A498 renal 73.4% | CCRF-CEM leukemia 103% | MOLT-4 leukemia 93.5% | SR leukemia 86.6% | RPMI-8226 leukemia 97.6% | OVCAR-8 ovarian 103% | OVCAR-5 ovarian 102% | OVCAR-4 ovarian 112% | SK-OV-3 ovarian 99.6% | OVCAR-3 ovarian 103% | HS 578T breast 101% | NCI/ADR-RES ovarian 106%

COc1ccc(-c2ccc(-c3ccc(C(=N)N)c(F)c3)s2)cc1
active: SK-MEL-2 melanoma -75.3% | SN12C renal -79.2% | UO-31 renal -86.8% | TK-10 renal -96.4% | ACHN renal -89.7% | CAKI-1 renal -89.8% | A498 renal -97.4% | CCRF-CEM leukemia -68.3% | MOLT-4 leukemia -80.1% | SR leukemia -21.2% | RPMI-8226 leukemia -65.6% | OVCAR-8 ovarian -48.7% | OVCAR-4 ovarian -67.9% | SK-OV-3 ovarian -93.8% | IGROV1 ovarian -62.7% | OVCAR-3 ovarian -96% | HS 578T breast -54.3% | NCI/ADR-RES ovarian -51.3%

Clc1ccc(-c2nc(-c3cccs3)cn3ccnc23)cc1
inactive: SK-MEL-2 melanoma 70.6% | SN12C renal 85.3% | UO-31 renal 45.9% | TK-10 renal 60.7% | ACHN renal 91.2% | CAKI-1 renal 59% | A498 renal 90.5% | CCRF-CEM leukemia 65.3% | MOLT-4 leukemia 62.4% | SR leukemia 59.5% | RPMI-8226 leukemia 64.7% | OVCAR-8 ovarian 81% | OVCAR-5 ovarian 108% | SK-OV-3 ovarian 50.2% | IGROV1 ovarian 60.9% | OVCAR-3 ovarian 72.6% | HS 578T breast 87% | NCI/ADR-RES ovarian 55.5%

CC(=O)[C@H]1CC[C@H]2[C@@H]3CC[C@@H]4CC=C(C=O)C[C@]4(C)[C@H]3CC[C@]12C
inactive: SK-MEL-2 melanoma 99.3% | SN12C renal 93.4% | UO-31 renal 84.8% | TK-10 renal 85.2% | ACHN renal 92.4% | CAKI-1 renal 88.5% | A498 renal 76.8% | CCRF-CEM leukemia 82.6% | MOLT-4 leukemia 72.8% | SR leukemia 73.5% | RPMI-8226 leukemia 58.1% | OVCAR-8 ovarian 97.8% | OVCAR-4 ovarian 99% | SK-OV-3 ovarian 95.8% | IGROV1 ovarian 89.4% | OVCAR-3 ovarian 107% | HS 578T breast 106% | NCI/ADR-RES ovarian 87.5%

CCCCCCCCCCCCCCCCCBr
inactive: SK-MEL-2 melanoma 108% | SN12C renal 98.9% | UO-31 renal 91.4% | TK-10 renal 108% | ACHN renal 102% | CAKI-1 renal 97.2% | A498 renal 64.1% | CCRF-CEM leukemia 94.4% | MOLT-4 leukemia 96% | SR leukemia 92.7% | RPMI-8226 leukemia 102% | OVCAR-8 ovarian 106% | OVCAR-5 ovarian 100% | OVCAR-4 ovarian 111% | SK-OV-3 ovarian 100% | OVCAR-3 ovarian 114% | HS 578T breast 91.9% | NCI/ADR-RES ovarian 104%

COc1cc(-c2nc3ccccc3[nH]2)ccc1OCc1nnc(-c2ccc(Br)cc2)o1
active: SR leukemia -25.7%
inactive: SK-MEL-2 melanoma 105% | SN12C renal 85.8% | UO-31 renal 79.5% | TK-10 renal 130% | ACHN renal 98.6% | CAKI-1 renal 95.5% | A498 renal 79.6% | CCRF-CEM leukemia 67.9% | MOLT-4 leukemia 63.8% | RPMI-8226 leukemia 51.5% | OVCAR-8 ovarian 75.7% | OVCAR-5 ovarian 109% | SK-OV-3 ovarian 108% | IGROV1 ovarian 87.4% | OVCAR-3 ovarian 110% | HS 578T breast 78.4% | NCI/ADR-RES ovarian 92.5%

O=C1/C(=C/c2ccc(O)cc2)Oc2ccc(Cl)cc21
inactive: SK-MEL-2 melanoma 109% | SN12C renal 84.6% | UO-31 renal 38.5% | TK-10 renal 117% | ACHN renal 95.4% | CAKI-1 renal 77.1% | A498 renal 125% | CCRF-CEM leukemia 88.2% | MOLT-4 leukemia 81.1% | SR leukemia 109% | RPMI-8226 leukemia 119% | OVCAR-8 ovarian 79.4% | OVCAR-4 ovarian 120% | SK-OV-3 ovarian 111% | OVCAR-3 ovarian 92.9% | HS 578T breast 87.1% | NCI/ADR-RES ovarian 87.3%
active: IGROV1 ovarian -27.4%

COc1ccc(-c2cc(/C=C3\C(=O)Nc4cc(Cl)ccc43)[nH]n2)cc1OC
inactive: SK-MEL-2 melanoma 58.7% | SN12C renal 70.5% | UO-31 renal 74.6% | TK-10 renal 92.7% | ACHN renal 84.3% | CAKI-1 renal 63.9% | A498 renal 65.3% | CCRF-CEM leukemia 54.2% | MOLT-4 leukemia 75% | SR leukemia 21.9% | RPMI-8226 leukemia 79.8% | OVCAR-8 ovarian 104% | OVCAR-5 ovarian 95.7% | OVCAR-4 ovarian 85.6% | SK-OV-3 ovarian 78.2% | OVCAR-3 ovarian 53% | HS 578T breast 60.5% | NCI/ADR-RES ovarian 62.5%

COc1cc(-c2cc(-c3cc(OC)c(OC)c(OC)c3)nc3nc(N)[nH]c(=O)c23)ccc1Oc1ccnc2cc(Cl)ccc12
inactive: SK-MEL-2 melanoma 29.2% | SN12C renal 31.3% | UO-31 renal 46.3% | TK-10 renal 92.9% | ACHN renal 48.4% | CAKI-1 renal 38.7% | A498 renal 84.9% | CCRF-CEM leukemia 18.2% | MOLT-4 leukemia 17.7% | RPMI-8226 leukemia 19.7% | OVCAR-8 ovarian 42.1% | OVCAR-4 ovarian 39% | SK-OV-3 ovarian 26.2% | IGROV1 ovarian 52.8% | HS 578T breast 36.3% | NCI/ADR-RES ovarian 21.8%
active: SR leukemia 5.24% | OVCAR-3 ovarian -26.1%

COc1cc(-c2nc3ccc(C)cc3[nH]2)ccc1OCC(=O)N=Nc1c(O)[nH]c2ccccc12
inactive: UO-31 renal 95.9% | TK-10 renal 10.3% | ACHN renal 14% | A498 renal 75.5% | NCI/ADR-RES ovarian 87.5%
active: SK-MEL-2 melanoma -52.9% | SN12C renal -61.8% | CAKI-1 renal -46.3% | CCRF-CEM leukemia -50% | MOLT-4 leukemia -65% | SR leukemia -36.7% | RPMI-8226 leukemia -54% | OVCAR-8 ovarian -72.8% | OVCAR-5 ovarian -32.4% | SK-OV-3 ovarian -3.57% | IGROV1 ovarian -27.4% | OVCAR-3 ovarian -94.5% | HS 578T breast -46.8%

COc1cc2c3c(cccc3c1)C(=O)N(CCN1CCCC1)C2=O
inactive: SN12C renal 29.7% | CAKI-1 renal 14.2% | CCRF-CEM leukemia 18.9% | RPMI-8226 leukemia 12.2% | OVCAR-5 ovarian 34.1% | OVCAR-4 ovarian 21.6% | SK-OV-3 ovarian 34.1% | HS 578T breast 27.1% | NCI/ADR-RES ovarian 13%
active: SK-MEL-2 melanoma -8.39% | UO-31 renal -3.17% | TK-10 renal -6.26% | ACHN renal 7.6% | A498 renal -22.1% | MOLT-4 leukemia 4.5% | SR leukemia 2.44% | OVCAR-8 ovarian 6.43% | OVCAR-3 ovarian 0.462%

COc1cc(-c2nc3ccc(C)cc3[nH]2)ccc1OCc1nnc(-c2ccc(CC(C)C)cc2)o1
active: SR leukemia -2.79%
inactive: SK-MEL-2 melanoma 97.3% | SN12C renal 92% | UO-31 renal 77.8% | TK-10 renal 119% | ACHN renal 107% | CAKI-1 renal 95.1% | A498 renal 81.8% | CCRF-CEM leukemia 80.3% | MOLT-4 leukemia 82.4% | RPMI-8226 leukemia 68.9% | OVCAR-8 ovarian 97.8% | OVCAR-4 ovarian 91.2% | SK-OV-3 ovarian 94.4% | OVCAR-3 ovarian 101% | HS 578T breast 84% | NCI/ADR-RES ovarian 96%

Cc1nnc2c3nnc(-c4ccc(Cl)cc4)n3c3ccccc3n12
inactive: SK-MEL-2 melanoma 99.9% | SN12C renal 97.7% | UO-31 renal 72.4% | TK-10 renal 92% | ACHN renal 101% | CAKI-1 renal 93.2% | A498 renal 94.3% | CCRF-CEM leukemia 90.3% | MOLT-4 leukemia 89.9% | SR leukemia 77% | RPMI-8226 leukemia 95% | OVCAR-8 ovarian 98.1% | OVCAR-5 ovarian 100% | SK-OV-3 ovarian 92.5% | IGROV1 ovarian 91.8% | OVCAR-3 ovarian 104% | HS 578T breast 97.9% | NCI/ADR-RES ovarian 107%

O/N=C1\CCC2CCCCC2C1 (centres undefined)
inactive: SK-MEL-2 melanoma 101% | SN12C renal 113% | UO-31 renal 95.5% | TK-10 renal 101% | ACHN renal 97.3% | CAKI-1 renal 96.2% | A498 renal 103% | CCRF-CEM leukemia 103% | MOLT-4 leukemia 98.6% | SR leukemia 87.1% | RPMI-8226 leukemia 104% | OVCAR-8 ovarian 112% | OVCAR-5 ovarian 104% | OVCAR-4 ovarian 97.8% | SK-OV-3 ovarian 105% | OVCAR-3 ovarian 111% | HS 578T breast 108% | NCI/ADR-RES ovarian 109%

O=C(Nc1cccc(-c2nc3ccccc3[nH]2)c1)c1cccc(NC(=O)c2ccco2)c1
inactive: SK-MEL-2 melanoma 101% | SN12C renal 79.1% | UO-31 renal 73.2% | TK-10 renal 91.6% | ACHN renal 86% | CAKI-1 renal 77.6% | A498 renal 83.6% | CCRF-CEM leukemia 68.3% | MOLT-4 leukemia 86.4% | SR leukemia 23.5% | RPMI-8226 leukemia 69.2% | OVCAR-8 ovarian 87.2% | OVCAR-4 ovarian 80% | SK-OV-3 ovarian 102% | IGROV1 ovarian 86.2% | OVCAR-3 ovarian 98.3% | HS 578T breast 79.4% | NCI/ADR-RES ovarian 84.9%

COc1ccccc1NC1=C(N2CCCCC2)C(=O)c2ccccc2C1=O
inactive: SK-MEL-2 melanoma 98.2% | SN12C renal 84.6% | UO-31 renal 75.3% | TK-10 renal 96.2% | ACHN renal 88% | CAKI-1 renal 85.8% | A498 renal 39.4% | CCRF-CEM leukemia 72.5% | MOLT-4 leukemia 58.8% | SR leukemia 76.3% | RPMI-8226 leukemia 40.2% | OVCAR-8 ovarian 84.7% | OVCAR-5 ovarian 96.2% | OVCAR-4 ovarian 69.7% | SK-OV-3 ovarian 102% | OVCAR-3 ovarian 87% | HS 578T breast 93.3% | NCI/ADR-RES ovarian 87.3%

Fc1ccc2[nH]c3c(NCCCN4CCOCC4)ncnc3c2c1
inactive: SK-MEL-2 melanoma 65.7% | SN12C renal 63.8% | UO-31 renal 45.9% | TK-10 renal 12.7% | ACHN renal 23.9% | CAKI-1 renal 25.2% | A498 renal 130% | CCRF-CEM leukemia 74.7% | MOLT-4 leukemia 83.1% | SR leukemia 52.1% | RPMI-8226 leukemia 46.4% | OVCAR-8 ovarian 68.3% | SK-OV-3 ovarian 33.4% | OVCAR-3 ovarian 59.7% | HS 578T breast 34.5% | NCI/ADR-RES ovarian 72.7%
active: OVCAR-4 ovarian -38.6%
